Assay results published in PMC7862700, “An all-to-all approach to the identification of sequence-specific readers for epigenetic DNA modifications on cytosine”.

Tests used:
Assay in all cases: DAPPL (digital affinity profiling via proximity ligation, sequencing); 10 mM Tris-HCl pH 7.5, 50 mM NaCl, 1 mM DTT, 4% glycerol, room temperature, 30 min; GST-TFs on glutathione beads, 16-mer random dsDNA library, 0.1% formaldehyde crosslink after washing; high values mean tight binding
Conditions in all cases: protein: recombinant; tags: N-terminal GST; dsDNA, one strand shown
ERF = biological target: T1, ERF (Homo sapiens, UniProt P50548 1-548)
T1 sequence: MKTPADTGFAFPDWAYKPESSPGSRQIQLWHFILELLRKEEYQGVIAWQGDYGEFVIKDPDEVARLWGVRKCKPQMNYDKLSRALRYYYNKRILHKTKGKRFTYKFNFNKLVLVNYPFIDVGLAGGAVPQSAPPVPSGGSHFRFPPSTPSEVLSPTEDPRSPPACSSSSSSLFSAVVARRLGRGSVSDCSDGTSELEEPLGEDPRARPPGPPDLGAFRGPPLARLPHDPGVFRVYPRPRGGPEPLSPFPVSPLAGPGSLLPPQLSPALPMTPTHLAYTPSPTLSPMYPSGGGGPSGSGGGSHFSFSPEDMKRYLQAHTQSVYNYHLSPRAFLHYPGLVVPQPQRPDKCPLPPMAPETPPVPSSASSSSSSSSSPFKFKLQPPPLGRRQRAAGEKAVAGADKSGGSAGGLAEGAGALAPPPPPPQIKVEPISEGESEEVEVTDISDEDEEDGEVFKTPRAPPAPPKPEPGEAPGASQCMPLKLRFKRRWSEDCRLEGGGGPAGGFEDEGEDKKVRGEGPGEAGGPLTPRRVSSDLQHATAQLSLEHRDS
In short: (§1)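 Binding signal is given per hexamer as its read frequency for a factor divided by its frequency in the tag-only sample. GST-fused human transcription factors were expressed in yeast, captured on glutathione beads, barcoded with DNA and pooled with that sample, then incubated with 200 nmole of a 16-mer random double-stranded DNA library in Tris/NaCl/DTT/glycerol buffer for 30 min at room temperature. The pools were then washed, crosslinked, proximity-ligated, amplified by PCR and sequenced on an Illumina NextSeq500.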

ETV3L = biological target: T2, ETV3L (Homo sapiens, UniProt Q6ZN32 1-361)
T2 sequence: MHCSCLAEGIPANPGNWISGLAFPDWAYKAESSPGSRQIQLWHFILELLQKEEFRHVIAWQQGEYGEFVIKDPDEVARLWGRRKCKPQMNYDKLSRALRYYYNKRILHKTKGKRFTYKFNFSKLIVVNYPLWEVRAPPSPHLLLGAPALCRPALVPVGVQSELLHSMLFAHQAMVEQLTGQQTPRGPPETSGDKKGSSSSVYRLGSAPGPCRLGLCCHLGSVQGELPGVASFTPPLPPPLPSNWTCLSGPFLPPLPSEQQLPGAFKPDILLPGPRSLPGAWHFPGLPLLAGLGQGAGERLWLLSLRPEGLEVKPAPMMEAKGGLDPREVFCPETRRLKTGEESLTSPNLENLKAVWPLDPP
In short: as §1

ETS2 = biological target: T3, ETS2 (Homo sapiens, UniProt P15036 1-469)
T3 sequence: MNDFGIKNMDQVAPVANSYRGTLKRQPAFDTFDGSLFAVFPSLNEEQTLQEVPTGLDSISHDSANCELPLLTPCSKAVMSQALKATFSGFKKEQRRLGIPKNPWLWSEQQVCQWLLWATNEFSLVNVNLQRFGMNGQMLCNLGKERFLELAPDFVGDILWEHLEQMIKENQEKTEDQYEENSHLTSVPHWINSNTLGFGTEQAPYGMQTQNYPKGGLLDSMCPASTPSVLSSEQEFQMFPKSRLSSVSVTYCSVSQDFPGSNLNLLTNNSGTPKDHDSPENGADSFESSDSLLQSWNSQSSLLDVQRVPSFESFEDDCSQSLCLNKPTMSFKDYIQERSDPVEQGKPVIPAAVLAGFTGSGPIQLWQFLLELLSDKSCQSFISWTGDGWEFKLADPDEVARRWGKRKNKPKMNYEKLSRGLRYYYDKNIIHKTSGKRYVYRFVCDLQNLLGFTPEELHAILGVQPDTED
In short: as §1

SPDEF = biological target: T4, SPDEF (Homo sapiens, UniProt O95238 1-335)
T4 sequence: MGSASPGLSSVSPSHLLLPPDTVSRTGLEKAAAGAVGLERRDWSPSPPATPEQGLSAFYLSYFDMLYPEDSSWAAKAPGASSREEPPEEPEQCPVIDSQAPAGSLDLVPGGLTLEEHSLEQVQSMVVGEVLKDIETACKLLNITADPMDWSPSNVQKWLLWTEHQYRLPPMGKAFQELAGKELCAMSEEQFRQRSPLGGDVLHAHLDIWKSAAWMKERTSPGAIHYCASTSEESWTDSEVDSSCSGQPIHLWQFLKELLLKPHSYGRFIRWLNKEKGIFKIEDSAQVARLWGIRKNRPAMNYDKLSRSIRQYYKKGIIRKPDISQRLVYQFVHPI
In short: as §1

ETV7 = biological target: T5, ETV7 (Homo sapiens, UniProt Q9Y603 1-341)
T5 sequence: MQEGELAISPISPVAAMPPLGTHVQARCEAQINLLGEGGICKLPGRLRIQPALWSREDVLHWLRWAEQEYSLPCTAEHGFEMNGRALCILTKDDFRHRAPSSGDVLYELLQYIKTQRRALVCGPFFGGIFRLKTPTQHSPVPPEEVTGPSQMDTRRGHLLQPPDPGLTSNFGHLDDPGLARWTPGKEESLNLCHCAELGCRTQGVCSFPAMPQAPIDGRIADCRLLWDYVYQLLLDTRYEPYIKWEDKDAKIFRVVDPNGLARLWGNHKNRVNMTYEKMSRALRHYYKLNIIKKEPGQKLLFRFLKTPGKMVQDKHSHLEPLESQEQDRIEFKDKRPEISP
In short: as §1

ELF5 = biological target: T6, ELF5 (Homo sapiens, UniProt Q9UKW6-2 1-255)
T6 sequence: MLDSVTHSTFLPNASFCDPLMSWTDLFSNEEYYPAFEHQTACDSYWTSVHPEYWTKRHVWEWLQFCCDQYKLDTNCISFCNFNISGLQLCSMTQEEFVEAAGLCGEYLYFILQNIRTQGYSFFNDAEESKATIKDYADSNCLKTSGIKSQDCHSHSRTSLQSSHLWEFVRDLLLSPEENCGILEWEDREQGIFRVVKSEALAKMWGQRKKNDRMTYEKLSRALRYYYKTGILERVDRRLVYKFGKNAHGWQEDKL
In short: as §1

ETV3 = biological target: T7, ETV3 (Homo sapiens, UniProt P41162-2 1-143)
T7 sequence: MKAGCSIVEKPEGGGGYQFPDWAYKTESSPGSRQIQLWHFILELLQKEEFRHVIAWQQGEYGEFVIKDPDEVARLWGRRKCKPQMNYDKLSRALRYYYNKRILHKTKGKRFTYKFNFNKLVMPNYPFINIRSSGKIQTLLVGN
In short: as §1

ETV6 = ETV6 (Homo sapiens, UniProt P41212 1-452)
ETV6, sequence (P41212 whole entry): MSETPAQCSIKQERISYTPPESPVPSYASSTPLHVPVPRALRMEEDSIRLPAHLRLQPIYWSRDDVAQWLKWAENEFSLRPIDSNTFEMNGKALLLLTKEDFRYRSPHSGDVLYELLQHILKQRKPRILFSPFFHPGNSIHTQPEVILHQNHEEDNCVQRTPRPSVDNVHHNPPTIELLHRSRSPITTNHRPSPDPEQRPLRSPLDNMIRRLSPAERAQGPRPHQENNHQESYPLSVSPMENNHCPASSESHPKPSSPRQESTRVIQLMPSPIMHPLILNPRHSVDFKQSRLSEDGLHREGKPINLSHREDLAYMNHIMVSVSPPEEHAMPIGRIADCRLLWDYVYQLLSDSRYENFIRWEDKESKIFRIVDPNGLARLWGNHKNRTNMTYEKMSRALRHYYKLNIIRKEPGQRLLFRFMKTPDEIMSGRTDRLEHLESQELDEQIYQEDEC
In short: as §1

Row | Sequence | binding signal (ERF) | binding signal (ETV3L) | binding signal (ETS2) | binding signal (SPDEF) | binding signal (ETV7) | binding signal (ELF5) | binding signal (ETV3) | binding signal (ETV6)
1 | TTGTTT | 1.45 fold enrichment (6-mer frequency, TF over GST control) | 1.46 fold enrichment (6-mer frequency, TF over GST control) | 1.39 fold enrichment (6-mer frequency, TF over GST control) | 1.32 fold enrichment (6-mer frequency, TF over GST control) | 1.6 fold enrichment (6-mer frequency, TF over GST control) | 1.37 fold enrichment (6-mer frequency, TF over GST control) | 1.5 fold enrichment (6-mer frequency, TF over GST control) | 1.53 fold enrichment (6-mer frequency, TF over GST control)
2 | CACTTA | 1.22 fold enrichment (6-mer frequency, TF over GST control) | 1.13 fold enrichment (6-mer frequency, TF over GST control) | 1.22 fold enrichment (6-mer frequency, TF over GST control) | 1.34 fold enrichment (6-mer frequency, TF over GST control) | 1.21 fold enrichment (6-mer frequency, TF over GST control) | 1.18 fold enrichment (6-mer frequency, TF over GST control) | 1.24 fold enrichment (6-mer frequency, TF over GST control) | 1.23 fold enrichment (6-mer frequency, TF over GST control)
3 | CCTCAG | 1.35 fold enrichment (6-mer frequency, TF over GST control) | 1.27 fold enrichment (6-mer frequency, TF over GST control) | 1.25 fold enrichment (6-mer frequency, TF over GST control) | 1.1 fold enrichment (6-mer frequency, TF over GST control) | 1.1 fold enrichment (6-mer frequency, TF over GST control) | 1.14 fold enrichment (6-mer frequency, TF over GST control) | 1.17 fold enrichment (6-mer frequency, TF over GST control) | 1.15 fold enrichment (6-mer frequency, TF over GST control)
4 | ATGGAT | 1.09 fold enrichment (6-mer frequency, TF over GST control) | 1.16 fold enrichment (6-mer frequency, TF over GST control) | 1.09 fold enrichment (6-mer frequency, TF over GST control) | 1.01 fold enrichment (6-mer frequency, TF over GST control) | 1.16 fold enrichment (6-mer frequency, TF over GST control) | 1.06 fold enrichment (6-mer frequency, TF over GST control) | 1.11 fold enrichment (6-mer frequency, TF over GST control) | 1.09 fold enrichment (6-mer frequency, TF over GST control)
5 | CTGCTT | 1.67 fold enrichment (6-mer frequency, TF over GST control) | 1.7 fold enrichment (6-mer frequency, TF over GST control) | 1.63 fold enrichment (6-mer frequency, TF over GST control) | 1.67 fold enrichment (6-mer frequency, TF over GST control) | 1.57 fold enrichment (6-mer frequency, TF over GST control) | 1.64 fold enrichment (6-mer frequency, TF over GST control) | 1.75 fold enrichment (6-mer frequency, TF over GST control) | 1.71 fold enrichment (6-mer frequency, TF over GST control)
6 | TTCCAC | 1.38 fold enrichment (6-mer frequency, TF over GST control) | 1.54 fold enrichment (6-mer frequency, TF over GST control) | 1.44 fold enrichment (6-mer frequency, TF over GST control) | 1.36 fold enrichment (6-mer frequency, TF over GST control) | 1.31 fold enrichment (6-mer frequency, TF over GST control) | 1.51 fold enrichment (6-mer frequency, TF over GST control) | 1.46 fold enrichment (6-mer frequency, TF over GST control) | 1.47 fold enrichment (6-mer frequency, TF over GST control)
7 | ATTTCT | 1.35 fold enrichment (6-mer frequency, TF over GST control) | 1.49 fold enrichment (6-mer frequency, TF over GST control) | 1.54 fold enrichment (6-mer frequency, TF over GST control) | 1.4 fold enrichment (6-mer frequency, TF over GST control) | 1.47 fold enrichment (6-mer frequency, TF over GST control) | 1.5 fold enrichment (6-mer frequency, TF over GST control) | 1.42 fold enrichment (6-mer frequency, TF over GST control) | 1.39 fold enrichment (6-mer frequency, TF over GST control)
8 | CTCTTT | 1.39 fold enrichment (6-mer frequency, TF over GST control) | 1.53 fold enrichment (6-mer frequency, TF over GST control) | 1.41 fold enrichment (6-mer frequency, TF over GST control) | 1.53 fold enrichment (6-mer frequency, TF over GST control) | 1.5 fold enrichment (6-mer frequency, TF over GST control) | 1.42 fold enrichment (6-mer frequency, TF over GST control) | 1.53 fold enrichment (6-mer frequency, TF over GST control) | 1.4 fold enrichment (6-mer frequency, TF over GST control)
9 | TTCGAA | 1.33 fold enrichment (6-mer frequency, TF over GST control) | 1.25 fold enrichment (6-mer frequency, TF over GST control) | 1.24 fold enrichment (6-mer frequency, TF over GST control) | 1.17 fold enrichment (6-mer frequency, TF over GST control) | 1.26 fold enrichment (6-mer frequency, TF over GST control) | 1.14 fold enrichment (6-mer frequency, TF over GST control) | 1.03 fold enrichment (6-mer frequency, TF over GST control) | 1.15 fold enrichment (6-mer frequency, TF over GST control)
10 | TACATG | 1.34 fold enrichment (6-mer frequency, TF over GST control) | 1.2 fold enrichment (6-mer frequency, TF over GST control) | 1.2 fold enrichment (6-mer frequency, TF over GST control) | 1.21 fold enrichment (6-mer frequency, TF over GST control) | 1.25 fold enrichment (6-mer frequency, TF over GST control) | 1.16 fold enrichment (6-mer frequency, TF over GST control) | 1.33 fold enrichment (6-mer frequency, TF over GST control) | 1.24 fold enrichment (6-mer frequency, TF over GST control)
11 | TTTTAA | 1.37 fold enrichment (6-mer frequency, TF over GST control) | 1.28 fold enrichment (6-mer frequency, TF over GST control) | 1.28 fold enrichment (6-mer frequency, TF over GST control) | 1.21 fold enrichment (6-mer frequency, TF over GST control) | 1.32 fold enrichment (6-mer frequency, TF over GST control) | 1.17 fold enrichment (6-mer frequency, TF over GST control) | 1.23 fold enrichment (6-mer frequency, TF over GST control) | 1.27 fold enrichment (6-mer frequency, TF over GST control)
12 | TTGTTA | 1.28 fold enrichment (6-mer frequency, TF over GST control) | 1.35 fold enrichment (6-mer frequency, TF over GST control) | 1.34 fold enrichment (6-mer frequency, TF over GST control) | 1.26 fold enrichment (6-mer frequency, TF over GST control) | 1.35 fold enrichment (6-mer frequency, TF over GST control) | 1.29 fold enrichment (6-mer frequency, TF over GST control) | 1.3 fold enrichment (6-mer frequency, TF over GST control) | 1.33 fold enrichment (6-mer frequency, TF over GST control)
13 | TAGTAT | 1.29 fold enrichment (6-mer frequency, TF over GST control) | 1.23 fold enrichment (6-mer frequency, TF over GST control) | 1.27 fold enrichment (6-mer frequency, TF over GST control) | 1.15 fold enrichment (6-mer frequency, TF over GST control) | 1.44 fold enrichment (6-mer frequency, TF over GST control) | 1.25 fold enrichment (6-mer frequency, TF over GST control) | 1.26 fold enrichment (6-mer frequency, TF over GST control) | 1.29 fold enrichment (6-mer frequency, TF over GST control)
14 | AATTCC | 1.65 fold enrichment (6-mer frequency, TF over GST control) | 1.87 fold enrichment (6-mer frequency, TF over GST control) | 1.86 fold enrichment (6-mer frequency, TF over GST control) | 1.98 fold enrichment (6-mer frequency, TF over GST control) | 1.7 fold enrichment (6-mer frequency, TF over GST control) | 2.39 fold enrichment (6-mer frequency, TF over GST control) | 2.09 fold enrichment (6-mer frequency, TF over GST control) | 1.97 fold enrichment (6-mer frequency, TF over GST control)
15 | AACGAT | 1.29 fold enrichment (6-mer frequency, TF over GST control) | 1.19 fold enrichment (6-mer frequency, TF over GST control) | 1.22 fold enrichment (6-mer frequency, TF over GST control) | 1.14 fold enrichment (6-mer frequency, TF over GST control) | 1.17 fold enrichment (6-mer frequency, TF over GST control) | 1.19 fold enrichment (6-mer frequency, TF over GST control) | 1.24 fold enrichment (6-mer frequency, TF over GST control) | 1.25 fold enrichment (6-mer frequency, TF over GST control)
